Each structure is given as a SMILES string. Values without a mark were called inactive. Some of the results follow. The source made the active and inactive calls.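 How the source made its calls, unless noted: active means inhibition above the mean of solvent-only control wells plus 3 SD, cutoff set per campaign (cut at about 13% in these data); inactive means the rest.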

Assay [1] in a line: STAT3 reporter inhibitors, retest of hits, confirmation, U3A cells, luciferase, luminescence (AID 1265;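 active means inhibition above the hit cutoff computed for the primary STAT3 screen, cut at about 44% in these data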;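 further: 0% = IL-6 plus DMSO and 100% = IL-6 plus nifuroxazide control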). The conditions noted are these: IL-6 STAT3 luciferase reporter, at 5.7 µM, stronger effect = higher value, cell line lacks STAT1. For orientation: Reporter assays use an easily measured gene product as a stand-in for the process of interest.
Assay [2] can be described thus: NF-kB reporter inhibitors in human cells, confirmation, counter-screen for STAT3 inhibitor project, cell-based, HEK293T, luciferase, TNF-alpha stimulus (AID 1308).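 Further: 0% = TNF-alpha with DMSO and 100% = TNF-alpha with MG high control.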 The conditions noted are these: TNF-alpha induced, at 5.7 µM, stronger effect = higher value. For orientation: The purpose of a counterscreen is to sort out artefacts and off-target activity.
Assay [3] in a line: STAT1 reporter inhibitors, IFN-gamma induced, confirmation, counter-screen for STAT3 inhibitor project, cell-based, NIH 3T3, luciferase luminescence (AID 1317;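 active means inhibition above the mean plus 3 SD of solvent-only control wells, limit set per screening run, cut at about 16% in these data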;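 further: 0% = DMSO with IFN-gamma and 100% = nifuroxazide control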). The conditions noted are these: NIH 3T3 STAT1-luciferase reporter, at 5.7 µM, stronger effect = higher value.
The target of assay [4] is Oxysterols receptor LXR-beta (Homo sapiens) (UniProt P55055). As to the kind of experiment: LXR agonists, Gal4 luciferase reporter, confirmation, counter-screen for hcDAF-12 agonist project, cell-based, luminescence, HEK293, H. contortus campaign (AID 743027;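 active means mean percent activation of the reporter above a cutoff set as the average over tested compounds plus their standard deviation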). To be noted: HEK293 Gal4-LXR tk-luc reporter, 24 h, at 6.8 µM, stronger effect = higher value, normalized: DMSO 0%, positive control 100%.
Sequence of Oxysterols receptor LXR-beta (Homo sapiens) (P55055 whole entry, looked up, the tested form may be a part): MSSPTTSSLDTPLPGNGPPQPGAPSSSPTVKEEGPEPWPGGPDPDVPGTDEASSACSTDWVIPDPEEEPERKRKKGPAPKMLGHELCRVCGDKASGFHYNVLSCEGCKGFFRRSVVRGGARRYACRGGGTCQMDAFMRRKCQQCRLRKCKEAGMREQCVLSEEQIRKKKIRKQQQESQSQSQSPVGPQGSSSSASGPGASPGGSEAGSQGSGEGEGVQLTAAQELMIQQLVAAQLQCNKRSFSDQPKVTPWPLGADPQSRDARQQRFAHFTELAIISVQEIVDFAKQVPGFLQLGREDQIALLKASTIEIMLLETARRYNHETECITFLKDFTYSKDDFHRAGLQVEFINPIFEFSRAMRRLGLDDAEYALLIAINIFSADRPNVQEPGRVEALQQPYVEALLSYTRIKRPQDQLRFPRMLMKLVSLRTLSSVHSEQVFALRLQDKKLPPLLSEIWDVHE

The test system of assay [5] is Nuclear hormone receptor DAF-12 (Haemonchus contortus). As to the kind of experiment: H. contortus DAF-12 receptor agonists, confirmation, cell-based, luminescence, HEK293, lit1-tk-luc, triplicate (AID 743032;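 active means mean activation across triplicate tests above the threshold derived from the earlier primary screen, cut at about 5.5% in these data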;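 further: 0% = DMSO only wells and 100% = 3 µM Δ7-dafachronic acid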). The conditions noted are these: HEK293 hcDAF-12 lit1-tk-luc reporter, at 6.8 µM, stronger effect = higher value, % of Δ7-dafachronic acid response.
For assay [6], the system named is DAF-12 nuclear receptor (Heterodera glycines), GAL4-LBD fusion. Briefly: H. glycines DAF-12 receptor agonists, confirmation, cell-based, luminescence, HEK293, GAL4-LBD fusion (AID 743050;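 active means mean activation over triplicate wells above the hit cutoff derived from the earlier primary screen, cut at about 11% in these data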;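 further: 0% = DMSO low control and 100% = 2 mM sodium butyrate high control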). The conditions noted are these: HEK293 GAL4-hgDAF12 luciferase reporter, agonist mode; at 6.8 µM; stronger effect = higher value; percent of butyrate response.
The target of assay [7] is Oxysterols receptor LXR-beta (Homo sapiens) (UniProt P55055). Briefly: LXR agonists, Gal4 luciferase reporter, confirmation, counter-screen for hgDAF-12 agonist project, cell-based, luminescence, HEK293, H. glycines campaign (AID 743051;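 active means mean activation of the triplicate above a set limit carried over from the primary screen, none filed active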). The conditions noted are these: 24 h, at 6.8 µM, stronger effect = higher value.
Assay [8] addresses Photoreceptor-specific nuclear receptor (Homo sapiens) (UniProt Q9Y5X4). As to the kind of experiment: NR2E3 agonist confirmation in cells, cell-based, luminescence, CHO-S two-hybrid (AID 624378;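 active means average inhibition above a cutoff equal to the mean inhibition of all tested compounds plus one SD, cut at about 70% in these data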;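 further: 0% = DMSO in NR2E3 cells and 100% = DMSO in cells lacking NR2E3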). The conditions noted are these: CHO-S mammalian two-hybrid NR2E3-NCOR, luciferase luminescence; at 3.98 µM; stronger effect = higher value.
Assay [9] can be described thus: GAL4-VP16 reporter modulators, confirmation, counter-screen for NR2E3 agonist project, cell-based, luminescence, CHO-S, high throughput (AID 624379;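 active means mean inhibition above a cutoff equal to the average over all tested compounds plus one standard deviation, cut at about 70% in these data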;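 further: luciferase from a UAS reporter driven by GAL4-VP16 transactivation; 0% = DMSO with VP16-transfected cells and 100% = DMSO with cells lacking VP16; higher means less reporter light so more repression of VP16 activity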). To be noted: CHO-S GAL4-VP16 luciferase reporter, at 3.98 µM, stronger effect = higher value.
Assay [10] can be described thus: Gal4-VP16 luciferase reporter inhibitors, counter-screen for COUP-TFII antagonist project, cell-based, luminescence, HEK293 (AID 687007; in the data active means inhibition above about 13%). To be noted: at 8.5 µM, stronger effect = higher value.
The target of assay [11] is COUP transcription factor 2 (Homo sapiens) (UniProt P24468). Briefly: NR2F2 transcriptional activity inhibitors, confirmation, cell-based, luciferase reporter, HEK293, triplicate (AID 687008;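 active means mean inhibition over three repeats above a set limit taken from the earlier primary screen, cut at about 38% in these data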;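 further: 100% = cells given the luciferase reporter alone without the COUP-TF2 vector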). To be noted: HEK293 NGFI-A luciferase reporter, luminescence; at 8.5 µM; stronger effect = higher value.
Sequence of COUP transcription factor 2 (Homo sapiens) (P24468 whole entry, looked up): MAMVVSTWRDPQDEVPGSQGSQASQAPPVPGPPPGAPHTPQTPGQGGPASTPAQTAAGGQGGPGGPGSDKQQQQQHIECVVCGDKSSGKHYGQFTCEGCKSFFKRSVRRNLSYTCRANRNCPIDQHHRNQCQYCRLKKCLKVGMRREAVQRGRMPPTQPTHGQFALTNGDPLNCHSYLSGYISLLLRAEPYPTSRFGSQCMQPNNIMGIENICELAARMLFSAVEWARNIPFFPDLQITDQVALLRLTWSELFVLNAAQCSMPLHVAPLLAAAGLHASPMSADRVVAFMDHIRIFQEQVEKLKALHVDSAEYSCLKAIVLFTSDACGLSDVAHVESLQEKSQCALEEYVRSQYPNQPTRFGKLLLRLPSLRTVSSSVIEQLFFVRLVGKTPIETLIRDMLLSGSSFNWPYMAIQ
Assay [12] concerns the target Peroxisome proliferator-activated receptor gamma (Homo sapiens) (UniProt P37231). As to the kind of experiment: agonists of PPARgamma SRC-2 coactivator recruitment, confirmation, biochemical, HTS (AID 1297; in the data active means activation above about 22%;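 further: 0% = vehicle alone and 100% = reference agonist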). The conditions noted are these: biochemical SRC-2 recruitment by PPARgamma; at 8 µM; stronger effect = higher value.
The target is the same in assay [13]. Briefly: PPARgamma agonists recruiting SRC-1 coactivator, confirmation, biochemical (AID 1300; in the data active means activation above about 20%;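 further: 0% = vehicle wells and 100% = reference agonist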). The conditions noted are these: PPARgamma–SRC-1 coactivator recruitment biochemical assay; at 8 µM; stronger effect = higher value.
For assay [14], the target named is Peroxisome proliferator-activated receptor gamma (Homo sapiens) + Nuclear receptor coactivator 3 (Homo sapiens) (UniProt P37231+Q9Y6Q9). As to the kind of experiment: PPARgamma-driven SRC-3 coactivator recruitment agonists, confirmation, biochemical (AID 1301; in the data active means activation above about 24%;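 further: 0% = vehicle wells and 100% = reference agonist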). To be noted: biochemical PPARgamma-SRC-3 coactivator recruitment, agonist mode; at 8 µM; stronger effect = higher value.
Sequence of Peroxisome proliferator-activated receptor gamma (Homo sapiens) + Nuclear receptor coactivator 3 (Homo sapiens) (P37231 whole entry, looked up): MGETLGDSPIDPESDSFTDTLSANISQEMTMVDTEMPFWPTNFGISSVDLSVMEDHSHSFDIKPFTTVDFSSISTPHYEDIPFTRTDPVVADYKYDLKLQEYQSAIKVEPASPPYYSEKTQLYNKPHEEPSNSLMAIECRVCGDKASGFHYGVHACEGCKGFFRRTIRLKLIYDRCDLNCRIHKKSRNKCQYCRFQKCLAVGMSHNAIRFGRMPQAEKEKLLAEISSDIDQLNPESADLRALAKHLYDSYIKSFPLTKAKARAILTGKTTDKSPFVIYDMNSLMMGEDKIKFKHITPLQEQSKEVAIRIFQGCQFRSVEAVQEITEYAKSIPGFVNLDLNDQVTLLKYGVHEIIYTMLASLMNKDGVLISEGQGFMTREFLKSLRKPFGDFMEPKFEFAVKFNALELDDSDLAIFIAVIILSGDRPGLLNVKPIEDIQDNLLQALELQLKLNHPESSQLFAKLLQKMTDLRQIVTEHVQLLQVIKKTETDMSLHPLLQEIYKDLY
Sequence of Peroxisome proliferator-activated receptor gamma (Homo sapiens) + Nuclear receptor coactivator 3 (Homo sapiens) (Q9Y6Q9 whole entry, looked up): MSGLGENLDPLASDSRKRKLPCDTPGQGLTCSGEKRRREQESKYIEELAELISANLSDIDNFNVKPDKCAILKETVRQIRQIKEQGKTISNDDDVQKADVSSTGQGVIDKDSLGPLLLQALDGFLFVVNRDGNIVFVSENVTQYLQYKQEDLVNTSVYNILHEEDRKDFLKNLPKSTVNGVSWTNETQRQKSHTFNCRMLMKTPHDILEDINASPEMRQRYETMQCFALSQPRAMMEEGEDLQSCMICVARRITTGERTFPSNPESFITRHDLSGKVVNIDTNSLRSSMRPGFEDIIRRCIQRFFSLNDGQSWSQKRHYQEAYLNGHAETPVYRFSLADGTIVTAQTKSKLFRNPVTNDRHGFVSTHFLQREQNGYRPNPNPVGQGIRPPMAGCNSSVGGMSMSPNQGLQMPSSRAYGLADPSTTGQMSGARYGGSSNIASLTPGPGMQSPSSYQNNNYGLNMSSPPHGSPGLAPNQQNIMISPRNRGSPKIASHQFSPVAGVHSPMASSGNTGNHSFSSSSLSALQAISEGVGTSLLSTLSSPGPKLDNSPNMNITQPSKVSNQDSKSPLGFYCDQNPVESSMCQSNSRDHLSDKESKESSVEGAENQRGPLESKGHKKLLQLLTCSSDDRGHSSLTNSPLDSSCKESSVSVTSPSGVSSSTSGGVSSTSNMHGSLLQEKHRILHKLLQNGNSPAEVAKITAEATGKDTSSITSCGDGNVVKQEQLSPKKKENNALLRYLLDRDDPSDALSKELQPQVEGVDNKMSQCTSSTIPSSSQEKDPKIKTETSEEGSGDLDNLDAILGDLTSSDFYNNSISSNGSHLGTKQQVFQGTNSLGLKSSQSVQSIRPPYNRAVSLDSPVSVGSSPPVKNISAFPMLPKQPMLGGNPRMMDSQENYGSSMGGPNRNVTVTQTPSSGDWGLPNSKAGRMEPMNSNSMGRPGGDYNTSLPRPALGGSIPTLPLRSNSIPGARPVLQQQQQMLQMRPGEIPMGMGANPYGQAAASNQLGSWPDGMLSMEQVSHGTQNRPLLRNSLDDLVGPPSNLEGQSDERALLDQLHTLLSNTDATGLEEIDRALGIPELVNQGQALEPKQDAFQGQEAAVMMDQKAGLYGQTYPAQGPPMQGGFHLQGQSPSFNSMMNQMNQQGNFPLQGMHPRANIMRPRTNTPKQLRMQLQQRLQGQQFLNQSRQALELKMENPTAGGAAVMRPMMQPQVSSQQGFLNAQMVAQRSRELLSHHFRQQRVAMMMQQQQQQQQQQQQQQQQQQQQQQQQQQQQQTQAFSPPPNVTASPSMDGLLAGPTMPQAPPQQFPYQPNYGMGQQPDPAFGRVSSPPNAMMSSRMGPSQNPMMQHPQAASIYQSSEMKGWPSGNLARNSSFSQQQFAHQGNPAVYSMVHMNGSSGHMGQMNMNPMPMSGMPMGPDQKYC

Assay [15] has as its target Nuclear receptor coactivator 1 (Homo sapiens) (UniProt Q15788). As to the kind of experiment: SRC1 coactivator transcriptional activity inhibitors, confirmation, cell-based, luminescence, quadruplicate (AID 588820;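 active means mean inhibition above 46.68%, the untreated control wells mean plus 3 SD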;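 further: 0% = DMSO wells and 100% = gossypol 36 µM treated wells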). To be noted: HEK293 GAL4-SRC1 luciferase reporter, at 3.6 µM, stronger effect = higher value.
Assay [16] can be described thus: VP16 transactivation inhibitors, counter-screen for SRC1 inhibitor project, cell-based, luminescence, high throughput (AID 588824; in the data active means inhibition above about 25%). The conditions noted are these: cell-based VP16 transactivation luciferase luminescence; at 3.6 µM; stronger effect = higher value.
Assay [17] has as its target Receptor-interacting serine/threonine-protein kinase 2 (Homo sapiens) (UniProt O43353). Briefly: NOD2-RIPK2 binding disruptors, retest, confirmation, fluorescence, CHO cells, BLA complementation, triplicate (AID 624370;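 active means mean inhibition across replicates above a set limit taken from the earlier primary screen, cut at about 21% in these data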;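 further: 0% = DMSO-only wells and the high end = clavulanate BLA-blocked wells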). To be noted: CCF4 FRET, at 4.98 µM, stronger effect = higher value.
Assay [18] is described as follows: beta-lactamase reporter inhibitors in CHO cells, confirmation, artefact control for NOD2-RIPK2 interaction inhibitor project, cell-based, CHO-K1 CMV-bla, CCF4 FRET, fluorescence (AID 624371;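 active means mean inhibition above the low-control mean inhibition plus three low-control SD, cut at about 11% in these data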;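 further: 0% = DMSO only wells and 100% = clavulanate high control wells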). The conditions noted are these: CCF4 FRET ratio, counterscreen, at 4.98 µM, stronger effect = higher value.
Assay [19] can be described thus: StAR promoter reporter inhibitors, counter-screen for LRH-1 inverse agonist project, cell-based, luminescence, high throughput (AID 651611; in the data active means inhibition above about 28%). To be noted: StAR promoter luciferase reporter counterscreen, at 3.6 µM, stronger effect = higher value.
Assay [20] addresses Nuclear receptor subfamily 5 group A member 2 (Homo sapiens) (UniProt O00482). Briefly: LRH-1 (NR5A2) inverse agonists, retest, confirmation, cell-based, luminescence (AID 651613; in the data active means inhibition above about 42%;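 further: HEK293T cells co-transfected with LRH-1 and StAR promoter luciferase reporter; 0% = vehicle wells and 100% = parental cells lacking receptor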). The conditions noted are these: cell-based LRH-1 luciferase reporter, inverse agonism; at 3.6 µM; stronger effect = higher value.
The target of assay [21] is Steroidogenic factor 1 (Homo sapiens) (UniProt Q13285). Briefly: SF1 (NR5A1) inverse agonists, counter-screen for LRH-1 inverse agonist project, cell-based, luminescence, high throughput (AID 651614; in the data active means inhibition above about 44%;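 further: cells cotransfected with StAR promoter reporter and SF1 expression vector; 0% = vehicle on cells with receptor and 100% = vehicle on cells lacking receptor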). The conditions noted are these: cell-based SF1 luciferase reporter, at 3.6 µM, stronger effect = higher value.
Sequence of Steroidogenic factor 1 (Homo sapiens) (Q13285 whole entry, looked up, the tested form may be a part): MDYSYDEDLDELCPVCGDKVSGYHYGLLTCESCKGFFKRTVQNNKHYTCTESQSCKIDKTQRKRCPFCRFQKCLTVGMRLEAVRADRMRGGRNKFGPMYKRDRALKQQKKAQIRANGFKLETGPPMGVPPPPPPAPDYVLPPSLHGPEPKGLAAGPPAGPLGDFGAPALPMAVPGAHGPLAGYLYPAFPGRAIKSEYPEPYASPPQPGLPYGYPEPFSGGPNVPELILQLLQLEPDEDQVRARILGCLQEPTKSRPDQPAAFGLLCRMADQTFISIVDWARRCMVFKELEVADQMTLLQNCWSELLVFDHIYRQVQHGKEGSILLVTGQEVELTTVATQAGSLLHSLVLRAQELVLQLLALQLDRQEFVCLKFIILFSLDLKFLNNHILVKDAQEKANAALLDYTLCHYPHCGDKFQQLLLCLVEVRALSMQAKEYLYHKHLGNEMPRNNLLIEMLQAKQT
Assay [22] can be described thus: VP16 transactivation reporter inhibitors, counter-screen for LRH-1 inverse agonist project, cell-based, luminescence, high throughput (AID 651615; in the data active means inhibition above about 33%). To be noted: Gal4-VP16 luciferase reporter cells, at 3.6 µM, stronger effect = higher value.

Sequence of Nuclear receptor subfamily 5 group A member 2 (Homo sapiens) (O00482 whole entry, looked up): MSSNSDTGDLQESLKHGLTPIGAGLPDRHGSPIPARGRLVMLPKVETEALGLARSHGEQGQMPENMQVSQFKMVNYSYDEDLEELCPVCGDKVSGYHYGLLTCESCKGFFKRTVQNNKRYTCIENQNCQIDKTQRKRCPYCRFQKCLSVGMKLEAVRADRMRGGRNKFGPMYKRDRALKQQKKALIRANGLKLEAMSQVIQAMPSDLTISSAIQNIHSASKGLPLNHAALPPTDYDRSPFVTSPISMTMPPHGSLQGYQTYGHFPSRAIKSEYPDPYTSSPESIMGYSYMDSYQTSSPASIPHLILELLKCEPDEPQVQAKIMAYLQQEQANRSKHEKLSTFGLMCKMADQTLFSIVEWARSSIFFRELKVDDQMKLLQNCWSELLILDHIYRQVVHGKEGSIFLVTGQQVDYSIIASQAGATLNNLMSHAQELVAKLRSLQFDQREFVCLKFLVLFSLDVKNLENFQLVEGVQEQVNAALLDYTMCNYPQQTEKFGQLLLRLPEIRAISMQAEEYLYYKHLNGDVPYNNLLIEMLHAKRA
Sequence of Peroxisome proliferator-activated receptor gamma (Homo sapiens) (P37231 whole entry, looked up): as the sequence (P37231 whole entry, looked up) above
Sequence of Photoreceptor-specific nuclear receptor (Homo sapiens) (Q9Y5X4 whole entry, looked up, the tested form may be a part): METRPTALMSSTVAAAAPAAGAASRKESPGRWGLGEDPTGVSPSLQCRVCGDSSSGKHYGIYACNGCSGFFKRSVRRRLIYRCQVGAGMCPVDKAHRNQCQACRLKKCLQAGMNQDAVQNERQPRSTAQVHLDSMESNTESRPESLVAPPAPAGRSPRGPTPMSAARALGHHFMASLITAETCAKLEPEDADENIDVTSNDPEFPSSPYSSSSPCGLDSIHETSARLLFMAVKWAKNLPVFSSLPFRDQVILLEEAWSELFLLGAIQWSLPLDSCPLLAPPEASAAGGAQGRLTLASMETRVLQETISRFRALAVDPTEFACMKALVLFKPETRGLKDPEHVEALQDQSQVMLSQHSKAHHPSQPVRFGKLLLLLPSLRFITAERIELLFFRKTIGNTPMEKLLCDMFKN

`O=c1c2c(nc3cc(-c4cccc(Cl)c4)[nH]n13)CCCC2`: the inhibition (in general, the relative decrease from the control value, in per cent) is 21.9% in assay [1], -3.1% in assay [2] and -108% in [3]. Moreover, the activation is 1.76% in [4], 9.19% (active) in assay [5], 13.8% (active) in assay [6] and 1.15% in assay [7].

For `Cc1nc2ccccc2cc1OCc1ccc(F)cc1`, the inhibition was 61.5% (active) in assay [1]; 6.3% in assay [2]; 5.63% in [3]; 82.5% (active) in assay [8]; 70.5% in [9]; -26.8% in [10]. For the same compound, the inhibition in assay [11] is 38% (active).

On to `N=C(N)SCc1cccc2ccccc12`, for which the inhibition is 31.7% in assay [1]; 4.87% in assay [2]; 19.2% (active) in assay [3]; 6.09% in [10]; 20.6% in [11].

For `Cc1ccc(N/C=C/C(=O)c2ccccc2)cc1C`, the inhibition in assay [1] was 20.9%; in assay [2], 13.8% (active); in assay [3], -55.2%. In addition, the activation in assay [4] is 1.51%; in [5], 16.8% (active); in assay [6] it was 8.78%; in [7] it was 1.25%.

`OCC1(CCc2ccccc2)CCN(Cc2ccc3nsnc3c2)CC1`: the activation in assay [12] is 32.8% (active); in [13] it was 26.3% (active); in [14] it was 22.9%.

On to `CN(Cc1cccnc1)C(=O)c1cc(COc2ccc3ncccc3c2)on1`, for which the inhibition in assay [1] is 75.9% (active); in [2], 25.1% (active); in assay [3], 27.1% (active); in assay [15], -14.7%; in assay [16], 26.4% (active); in assay [8] it was 89.1% (active). The inhibition in assay [9] is 78.8% (active); in assay [10] it was 0.64%; in assay [11] it was 59% (active).

For the compound `Cn1c(=O)cc(SCC(=O)N2CCN(C(=O)c3ccco3)CC2)c2ccccc21`, the activation in [12] was 22.2% (active); in [13], 12.7%; in [14], 17.9%.

As to `COc1cccc(-c2nc3cc(C)ccc3o2)c1`, the inhibition is 1.5% in [1], -23.8% in assay [2] and -109% in assay [3]. Moreover, the activation was 2.33% in assay [4] and 16.7% (active) in [5].

For the compound `CCOc1ccc(-c2nnc(-c3ccco3)o2)cc1`, the inhibition in [1] is 43.7% (active); in assay [2], 13.6% (active); in [3], -56.6%. The values for the activation in [6] and in assay [7] were 15.5% (active) and 0.7%, respectively.

Regarding `Cc1cc(C)c2cc(CN(Cc3cccs3)Cc3nnnn3CC3CCCO3)c(=O)[nH]c2c1` (stereo unspecified), the results for the activation in assay [12], in [13] and in [14] were 9.95%, 11.9% and 15%, respectively.

As for `COc1ccc(-c2csc(Nc3ccccn3)n2)cc1`, the inhibition is 15.2% in assay [1], -36.5% in [2] and -205% in assay [3]. Besides, the values for the activation in assay [4] and in [5] were 1.36% and 6.22% (active), respectively.

`Cc1ccc(OCC(=O)Nc2ccc(-c3nc4ncccc4o3)cc2)cc1`: the activation in assay [12] was 2.88%; in assay [13] it was 8.01%; in [14], 5.41%.

Regarding `COc1ccc(Cn2c(=O)sc3ccccc32)cc1OC`, the inhibition was 36.6% in assay [1]; 2.57% in assay [2]; 13.3% in assay [3]; 70.9% (active) in assay [8]; 64.8% in assay [9]; -3.5% in assay [10]. Also, the inhibition in [11] is 26.6%.

Turning to `CCCc1ccc(-c2csc(NC(=O)Cc3cccs3)n2)cc1`, the inhibition was 34.2% in assay [1]; 4.13% in assay [2]; 4.43% in [3]; 32.7% (active) in [17]; 31.1% (active) in assay [18]; -25% in assay [10]. The inhibition in [11] is 15.2%.

Regarding `O=C(Nc1ccn(Cc2ccccc2)n1)c1n[nH]c([N+](=O)[O-])c1Cl`, the inhibition in assay [1] was 12.7%; in [2], -0.1%; in assay [3], -63.1%. In addition, the activation in assay [6] is 11.6% (active); in [7] it was 0.82%.

On to `COc1ccc(NS(=O)(=O)c2ccc(NC(=O)c3ccc(N(C)S(C)(=O)=O)cc3)cc2)cc1`, for which the inhibition in assay [1] is 56.6% (active); in [2] it was 9.03%; in [3], 5.2%; in assay [19] it was 19.3%; in [20], 50.5% (active); in assay [21], 46.7% (active). Besides, the results for the inhibition in assay [22], in assay [10] and in assay [11] were 40.7% (active), 8.59% and 45% (active), respectively.

Consider `CC(C)CC(=O)N/C(N)=N/c1nc2ccccc2s1`, for which the results for the inhibition in assay [1], in [2] and in assay [3] were 6.93%, -39.6% and -138%, respectively. Besides, the activation was 1.25% in assay [4] and 5.93% (active) in assay [5].

`Cc1ccc(S(=O)(=O)Nc2ccc3ncccc3c2)cc1`: the inhibition was 42.9% in assay [1]; 3.83% in assay [2]; 18% (active) in [3]; -9.28% in assay [15]; 5.01% in assay [16]; 89.4% (active) in assay [8]. The inhibition was 74.4% (active) in assay [9]; 14.9% in assay [19]; 47.2% (active) in [20]; 36.3% in [21]; 18.1% in [22].

For the compound `O=C(Nc1ccc(CSc2ccccc2)cc1)c1ccc(CN2CCOCC2)cc1`, the inhibition is 83.7% (active) in [1]; 33.3% (active) in assay [2]; 10.4% in [3]; 28.7% (active) in assay [19]; 65.5% (active) in assay [20]; 63% (active) in assay [21]. In addition, the results for the inhibition in assay [22], in assay [10] and in assay [11] were 54.8% (active), -2.4% and 65.8% (active), respectively.

`Cc1nc(CNS(=O)(=O)c2ccc(Oc3ccccc3)cc2)cs1`: the inhibition in [1] is 43.6% (active); in assay [2] it was 6.1%; in assay [3], 12.1%; in assay [8], 87.9% (active); in assay [9], 82.8% (active); in assay [19] it was 11%. Also, the inhibition in assay [20] is 44.6% (active); in assay [21], 43.7% (active); in [22], 37% (active); in assay [10], 1.48%; in assay [11] it was 27%.

The record behind these values is PubChem BioAssay.
